According to PubChem BioAssay (NCI):
Compounds without any hit were thinned out: in the full panel of roughly 79,000, 15% have a hit. A number with no mark means an inactive call. Calls of active or inactive are those of the source. No stated cut-off is given here; in the data, active means growth inhibition above about 70%; inactive means the rest.

Test: NCI Yeast Anticancer Drug Screen. Data for the wt2 strain (AID 169);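 further: 0% = growth of vehicle-treated yeast cultures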
Details: S. cerevisiae wt2 strain growth inhibition, hits give high values
Procedure: Growth inhibition of yeast strains with defined genetic alterations is measured as a screen for potential anti-cancer activity. Selected strains with alterations in DNA damage repair or cell cycle control were exposed to compounds and growth inhibition was measured relative to vehicle treated controls. The strain used in this assay is wt2

| SMILES | growth inhibition (at 1.2 µM) [%] | growth inhibition (at 3.7 µM) [%] | growth inhibition (at 11.0 µM) | growth inhibition (at 33.0 µM) | growth inhibition (at 100.0 µM) |
| --- | --- | --- | --- | --- | --- |
| NCc1c(O)ccc2ccccc12 | 6 | 9 | 70% (active) | 99% (active) | 99% (active) |
| CC(=O)[C@]1(O)Cc2c(O)c3c(c(O)c2[C@@H](OC2CC(N)C(O)C(C)O2)C1)C(=O)c1c(OCc2ccccc2)cccc1C3=O (stereo not given in full) | -69 | -65 | -53% | -16% | 92% (active) |
| COc1cc(CNc2ccc(C(C)C)cc2)cc(OC)c1OC | -1 | -26 | -9% | -20% | 69% |
| COCCCN(Cc1cc(OC)c(OC)c(OC)c1)C(=S)Nc1cccc(Cl)c1 | 5 | -3 | -9% | 14% | 43% |
| CCCCC(=O)c1c(O)nc2sccn2c1=O | 7 | 19 | 86% (active) | 98% (active) | 99% (active) |
| Oc1ccc(C=Nc2ccccc2O)cc1 | 25 | 30 | 33% | 43% | 65% |
| Cc1ccc(S(=O)(=O)N(C)c2ccc(Cl)cc2C2=NCCc3ccccc32)cc1 | -25 | -40 | -19% | 6% | 94% (active) |
| Cc1ccc2c(ccc(/C=C/c3ccc(O)c4ncccc34)[n+]2C)c1 | -16 | 2 | 53% | 88% (active) | 79% (active) |
